Test results: PubChem BioAssay AID1159580 (chemical genetic matrix, 2015)
In all, about 5,500 compounds went through this assay and about 2,000 (36%) were called active. About 18% were inconclusive and are not listed. No stated cut-off is given here; in the data, active means normalized growth mostly below about 0.91 (no sharp cut-off); inconclusive means no clear call, values can overlap the other calls; inactive means mostly above about 0.92. The list shows a part of the results.

Assay: chemical genetic growth profiling, strain panel (AID 1159580);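 further: tested at 20 µM; growth read once vehicle control cultures reached saturation at 30 °C; 1 = growth at the plate median or of vehicle wells; lower values mean less growth of the strain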
Details: S. cerevisiae deletion strains, growth OD

Measured: normalized growth

CC(=O)O[C@@H]1CC2C(C)(C)C(=O)C3OC3[C@]2(C)C2CC[C@@]3(C)[C@H](c4ccoc4)OC(=O)C4OC43[C@@]21C (some centres not stated)
inactive: locus YAL021C, strain ccr4, active compounds read low 0.988 | locus YAL026C, strain drs2, active compounds read low 0.984 | locus YAL030W, strain snc1, active compounds read low 0.993 | locus YBL061C, strain skt5, active compounds read low 0.97 | locus YBR009C, strain hhf1, active compounds read low 0.981 | locus YBR021W, strain FUR4, active compounds read low 0.964 | locus YBR023C, strain chs3, active compounds read low 0.982 | locus YBR171W, strain sec66, active compounds read low 0.966 | locus YBR229C, strain ROT2, active compounds read low 0.994 | locus YBR231C, strain swc5, active compounds read low 0.975 | locus YBR279W, strain paf1, active compounds read low 0.988 | locus YCL011C, strain gbp2, active compounds read low 0.993 | locus YCL016C, strain dcc1, active compounds read low 0.991 | locus YCL029C, strain bik1, active compounds read low 1 | locus YCL061C, strain MRC1, active compounds read low 0.988 | locus YCL069W, strain vba3, active compounds read low 0.982 | locus YCR088W, strain abp1, active compounds read low 0.987 | locus YDL005C, strain med2, active compounds read low 0.971 | locus YDL035C, strain GPR1, active compounds read low 1.01 | locus YDL040C, strain nat1, active compounds read low 0.972 | locus YDL074C, strain BRE1, active compounds read low 0.994 | locus YDL101C, strain DUN1, active compounds read low 1.01 | locus YDL185W, strain tfp1, active compounds read low 0.999 | locus YDL192W, strain arf1, active compounds read low 1.01 | locus YDR001C, strain nth1, active compounds read low 0.986 | locus YDR069C, strain doa4, active compounds read low 0.993 | locus YDR101C, strain arx1, active compounds read low 1.01 | locus YDR137W, strain rgp1, active compounds read low 1 | locus YDR150W, strain NUM1, active compounds read low 1.01 | locus YDR159W, strain sac3, active compounds read low 0.941 | locus YDR162C, strain NBP2, active compounds read low 1.02 | locus YDR195W, strain ref2 0.978 | locus YDR297W, strain sur2, active compounds read low 0.983 | locus YDR318W, strain mcm21, active compounds read low 0.997 | locus YDR334W, strain swr1, active compounds read low 0.972 | locus YDR335W, strain msn5, active compounds read low 0.987 | locus YDR388W, active compounds read low 1 | locus YDR392W, strain spt3, active compounds read low 0.966 | locus YDR502C, strain sam2, active compounds read low 0.992 | locus YEL003W, strain gim4, active compounds read low 0.979 | locus YEL037C, strain rad23, active compounds read low 0.974 | locus YEL061C, strain CIN8 (second series), active compounds read low 0.983 | locus YER015W, strain faa2, active compounds read low 0.992 | locus YER016W, strain bim1, active compounds read low 0.987 | locus YER110C, active compounds read low 1 | locus YER111C, strain swi4, active compounds read low 0.976 | locus YER155C, strain BEM2 (second series), active compounds read low 0.986 | locus YER155C, strain BEM2, active compounds read low 0.996 | locus YER167W, strain BCK2, active compounds read low 1.01 | locus YFR010W, strain ubp6, active compounds read low 0.964 | locus YGL078C, strain dbp3, active compounds read low 0.997 | locus YGL086W, strain mad1, active compounds read low 1.03 | locus YGL167C, strain pmr1, active compounds read low 0.971 | locus YGL173C, strain kem1, active compounds read low 0.986 | locus YGL227W, strain vid30, active compounds read low 0.988 | locus YGL240W, strain doc1, active compounds read low 0.96 | locus YGL248W, strain PDE1, active compounds read low 1.01 | locus YGL253W, strain hxk2, active compounds read low 0.94 | locus YGR135W, strain pre9, active compounds read low 0.975 | locus YGR252W, strain gcn5, active compounds read low 0.928 | locus YHR013C, strain ard1, active compounds read low 0.969 | locus YHR027C, strain rpn1, active compounds read low 0.978 | locus YHR030C, strain SLT2, active compounds read low 0.988 | locus YHR079C, strain IRE1 (second series), active compounds read low 1 | locus YHR079C, strain IRE1, active compounds read low 1 | locus YHR094C, strain hxt1, active compounds read low 1 | locus YHR129C, strain ARP1, active compounds read low 1.01 | locus YHR142W, strain chs7, active compounds read low 0.965 | locus YHR200W, strain rpn10, active compounds read low 1 | locus YIL066C, strain RNR3, active compounds read low 1.01 | locus YIL073C, strain SPO22, active compounds read low 1.04 | locus YIL125W, strain kgd1, active compounds read low 0.996 | locus YIR030C, strain dcg1, active compounds read low 0.998 | locus YJL092W, strain hpr5, active compounds read low 0.981 | locus YJL095W, strain BCK1 (second series), active compounds read low 0.99 | locus YJL095W, strain BCK1, active compounds read low 1 | locus YJL115W, strain asf1, active compounds read low 0.982 | locus YJL129C, strain trk1, active compounds read low 0.965 | locus YJL134W, strain LCB3, active compounds read low 1.01 | locus YJL154C, strain vps35, active compounds read low 0.98 | locus YJL164C, strain tpk1, active compounds read low 1.03 | locus YJL166W, strain qcr8, active compounds read low 0.987 | locus YJL168C, strain set2, active compounds read low 0.996 | locus YJL187C, strain SWE1 (second series), active compounds read low 1 | locus YJL187C, strain SWE1, active compounds read low 0.993 | locus YJR066W, strain TOR1, active compounds read low 0.942 | locus YKL009W, strain mrt4, active compounds read low 1.08 | locus YKL068W, active compounds read low 1.01 | locus YKL160W, strain elf1, active compounds read low 1 | locus YKL190W, strain CNB1, active compounds read low 1.01 | locus YKR001C, strain vps1, active compounds read low 0.989 | locus YKR026C, strain gcn3, active compounds read low 0.977 | locus YKR091W, strain srl3, active compounds read low 0.982 | locus YLL001W, strain dnm1, active compounds read low 0.991 | locus YLL026W, active compounds read low 0.988 | locus YLL041C, strain sdh2, active compounds read low 0.981 | locus YLR027C, strain aat2, active compounds read low 0.962 | locus YLR039C, strain RIC1, active compounds read low 1.06 | locus YLR058C, strain SHM2, active compounds read low 1.01 | locus YLR102C, strain apc9, active compounds read low 1 | locus YLR113W, strain HOG1, active compounds read low 0.999 | locus YLR221C, strain rsa3, active compounds read low 0.964 | locus YLR258W, strain gsy2, active compounds read low 0.99 | locus YLR262C, strain YPT6 (second series), active compounds read low 0.994 | locus YLR268W, strain sec22, active compounds read low 1.01 | locus YLR320W, strain mms22, active compounds read low 0.966 | locus YLR342W, strain FKS1, active compounds read low 0.985 | locus YLR357W, strain rsc2, active compounds read low 0.953 | locus YLR370C, strain arc18, active compounds read low 0.971 | locus YLR371W, strain rom2, active compounds read low 0.997 | locus YLR384C, strain iki3, active compounds read low 0.993 | locus YLR418C, strain cdc73, active compounds read low 0.979 | locus YML016C, strain PPZ1, active compounds read low 1.01 | locus YML032C, strain rad52, active compounds read low 1.01 | locus YML120C, strain ndi1, active compounds read low 0.992 | locus YML124C, strain tub3, active compounds read low 1 | locus YMR058W, strain fet3, active compounds read low 0.986 | locus YMR078C, strain ctf18, active compounds read low 1.01 | locus YMR125W, strain sto1, active compounds read low 0.999 | locus YMR129W, active compounds read low 0.987 | locus YMR205C, strain PFK2, active compounds read low 0.991 | locus YMR223W, strain ubp8, active compounds read low 0.998 | locus YMR231W, strain pep5, active compounds read low 0.95 | locus YMR307W, strain GAS1, active compounds read low 0.941 | locus YNL067W, strain RPL9B, active compounds read low 0.997 | locus YNL071W, strain lat1, active compounds read low 0.99 | locus YNL183C, strain NPR1, active compounds read low 0.963 | locus YNL209W, strain ssb2, active compounds read low 0.998 | locus YNL233W, strain BNI4, active compounds read low 1.03 | locus YNL248C, strain rpa49, active compounds read low 0.973 | locus YNL250W, strain rad50, active compounds read low 0.983 | locus YNL271C, strain bni1, active compounds read low 1 | locus YNL298W, strain CLA4, active compounds read low 1 | locus YNL307C, strain MCK1, active compounds read low 0.993 | locus YNL322C, strain KRE1 (second series), active compounds read low 0.978 | locus YNL322C, strain KRE1, active compounds read low 1.01 | locus YNR049C, strain mso1, active compounds read low 0.976 | locus YNR052C, strain pop2, active compounds read low 0.996 | locus YOL012C, strain htz1 0.75 | locus YOL147C, strain pex11, active compounds read low 1.01 | locus YOR001W, strain rrp6, active compounds read low 0.97 | locus YOR061W, strain CKA2, active compounds read low 1 | locus YOR069W, strain VPS5, active compounds read low 1 | locus YOR070C, strain gyp1, active compounds read low 0.975 | locus YOR080W, strain dia2, active compounds read low 0.971 | locus YOR083W, strain WHI5, active compounds read low 1.01 | locus YOR106W, strain vam3, active compounds read low 0.994 | locus YOR136W, strain idh2, active compounds read low 0.997 | locus YOR144C, strain elg1, active compounds read low 1.02 | locus YOR184W, strain ser1, active compounds read low 1.01 | locus YOR231W, strain MKK1, active compounds read low 0.986 | locus YOR265W, strain rbl2, active compounds read low 0.981 | locus YOR270C, strain vph1, active compounds read low 0.922 | locus YOR290C, strain snf2, active compounds read low 0.994 | locus YOR316C, strain cot1, active compounds read low 1 | locus YPL051W, strain arl3, active compounds read low 0.986 | locus YPL078C, strain atp4, active compounds read low 0.994 | locus YPL106C, strain sse1, active compounds read low 0.989 | locus YPL240C, strain hsp82, active compounds read low 0.981 | locus YPL256C, strain CLN2, active compounds read low 0.984 | locus YPR119W, strain clb2, active compounds read low 0.996 | locus YPR141C, strain kar3, active compounds read low 1.01 | locus YPR163C, strain tif3, active compounds read low 0.999 | locus YPR167C, strain met16, active compounds read low 0.998 | strain wtn01, active compounds read low 1
active: locus YKL085W, strain MDH1 (second series), active compounds read low 1.13 [resistant] | locus YKL085W, strain MDH1, active compounds read low 1.13 [resistant]
